Results on 85 compounds are retold here after PubChem BioAssay AID720582 (The Scripps Research Institute Molecular Screening Center, 2013).

Out of some 370,000 compounds screened, about 2,300 (0.62%) were called active.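 The calls were made as follows: active = inhibition above a per-campaign cutoff equal to the mean of compounds falling between control-based bounds plus 3 SD (cut at about 20% in these data); inactive = the rest.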 The list comes from a sample in which actives are over-represented; it also holds similar structures and randomly drawn compounds.

Chain of Disintegrin and metalloproteinase domain-containing protein 10 (Homo sapiens) (O14672 214-748 limits assumed): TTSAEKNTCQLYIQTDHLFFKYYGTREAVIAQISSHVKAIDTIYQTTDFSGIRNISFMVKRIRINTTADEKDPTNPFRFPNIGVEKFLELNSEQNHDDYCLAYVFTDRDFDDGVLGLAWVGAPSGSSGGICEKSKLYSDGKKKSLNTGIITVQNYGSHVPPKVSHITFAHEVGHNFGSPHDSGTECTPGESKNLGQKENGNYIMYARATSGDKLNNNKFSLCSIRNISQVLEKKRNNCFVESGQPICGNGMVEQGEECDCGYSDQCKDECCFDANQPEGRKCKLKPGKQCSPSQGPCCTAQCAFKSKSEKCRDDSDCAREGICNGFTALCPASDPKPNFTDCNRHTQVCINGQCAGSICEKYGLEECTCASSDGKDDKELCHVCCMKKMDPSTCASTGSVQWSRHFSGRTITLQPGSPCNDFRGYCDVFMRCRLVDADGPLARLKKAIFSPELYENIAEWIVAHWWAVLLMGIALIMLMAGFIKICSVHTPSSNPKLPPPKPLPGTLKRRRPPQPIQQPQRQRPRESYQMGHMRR

The experiment concerns the target Disintegrin and metalloproteinase domain-containing protein 10 (Homo sapiens) (UniProt O14672). The experiment in a line: human ADAM10 inhibitors, primary screen, biochemical, QFRET, HTS (AID 720582).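 Also: 0% = DMSO wells while the 100% control is not disclosed.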 The following applies: recombinant ADAM10, EDANS/DABCYL FRET peptide cleavage, 3 h; at 7 µM; active compounds read high.
Consider `O=C(CSCc1ccc(Br)cc1)Nc1ccc(S(=O)(=O)N2CCCCCC2)cc1`, for which the inhibition is 24.1% (active). With `COc1cc(NS(=O)(=O)c2ccc(NC(=S)NC(=O)c3ccccc3)cc2)nc(OC)n1`, the inhibition was 6.57% (inactive).

As to `CCCC1CCC2(CCCN2CCOC(=O)NCc2ccccc2)CC1` (stereo not given), the inhibition was -8.67% (inactive). As to `CC(C)(C)OC(=O)NCCCCCNC(=O)c1[nH]cnc1C(=O)Nc1nccs1`, the inhibition is -0.11% (inactive). Consider `CCCCCN1CCCCC(NC(=O)C(C)CCC)C1=O` (stereo not given), for which the inhibition is -6.07% (inactive).

For `CCC(=O)c1c(CC)c2n3c1=CC[C@H]3CC(Br)C=2` (stereo not given in full), the inhibition was -7.64% (inactive). On to `Cc1cccc([C@@H]2[C@@H]3C(=O)N(Cc4ccccc4)C(=O)[C@@H]3[C@]3(Cc4ccc(Cl)cc4)C(=O)N(c4cccc(Cl)c4)C(=O)N23)c1`, for which the inhibition is -4.37% (inactive).

Regarding `O=C(NN1C(=O)C2C3C=CC(O3)C2C1=O)c1ccccc1` (stereo not given), the inhibition is 1.76% (inactive). For the compound `CN(C)c1ccc(NC(=O)NC2CCCCN(Cc3ccc(Cl)cc3)C2=O)cc1` (stereo not given), the inhibition was 8.78% (inactive).

For the compound `O=S(=O)(Nc1ccc(Oc2ncccn2)c(Cl)c1)c1ccc(F)cc1`, the inhibition was 7.14% (inactive). In the case of `NS(=O)(=O)c1ccc(CCNC(=O)c2ccc(Cl)cc2[N+](=O)[O-])cc1`, the inhibition is -0.8% (inactive). On to `COc1ccc(Cl)cc1NC(=O)COC(=O)C(CC(C)C)N1C(=O)C2CC=CCC2C1=O` (stereo not given), for which the inhibition is 28% (active). Consider `COCc1ccc(C(=O)N2CCc3c([nH]c4ccccc34)C2c2ccccn2)s1` (stereo not given), for which the inhibition is 9.76% (inactive). For `COC(=O)[C@]12C[C@H](CC(=O)NCc3cccs3)C(=O)N(CCc3ccc(OC)c(OC)c3)C1=C[C@H](C(C)C)O[C@@H]2C1CC1`, the inhibition is -6.09% (inactive). For `CCOc1ccc(Br)cc1S(=O)(=O)Nc1ccc(C(=O)OC(C)C(=O)N(C)c2ccccc2)cc1` (stereo not given), the inhibition is 22.5% (active). Regarding `C=CC[C@@H](Cc1ccc(F)cc1)C(=O)OC[C@H]1CCCN1C(=O)[C@H](CC=C)CC(=O)N(CCO)Cc1ccccc1`, the inhibition is -2.18% (inactive). As for `CCCC(=O)n1nc(NCc2ccc(OC)cc2)nc1NCc1ccc(OC)cc1`, the inhibition was 21.3% (active). `C=CC[C@@H](CC(=O)N[C@H](CO)Cc1ccccc1)C(=O)N[C@@H](COC(=O)[C@@H](CC=C)Cc1ccc(F)cc1)Cc1c[nH]c2ccccc12`: the inhibition was 0.04% (inactive). Regarding `C[C@@H]1ON(C)[C@H]2C[C@H]3c4[nH]c5cccc(-c6ccc7c(c6)OCO7)c5c4CCN3C[C@@H]12`, the inhibition was -72.8% (inactive). Regarding `CSCCC1NC2(C(=O)Nc3ccc(Cl)cc32)[C@@H]2C(=O)N(C3CCCC3)C(=O)[C@H]12` (stereo not given in full), the inhibition was 11.7% (inactive). `C#CCN([C@H](C(=O)OC)C(C)CC)S(=O)(=O)c1ccccc1Br` (stereo not given in full): the inhibition was 5.73% (inactive).

Turning to `COc1ccc(C(=O)NN2C(=O)C3C(c4ccccc4)C=CC(c4ccccc4)C3C2=O)cc1` (stereo not given), the inhibition is 24.9% (active). In the case of `CCn1c(CNc2ccc(OC)cc2)nnc1SCC(=O)c1ccc(OC)cc1`, the inhibition was -4.28% (inactive).

`O=C1CCC2(CCC(c3ccc(Cl)cc3)CC2)N1CCO` (stereo not given): the inhibition is -9.03% (inactive). As for `CC(=O)OC12CCCN(C1)/C(=C/c1ccncc1)C2` (stereo not given), the inhibition was -16.8% (inactive). Consider `C=C1C(C(C)C)N(C)C2=NC(c3ccccc3)CC(=O)N12` (stereo not given), for which the inhibition is -17.1% (inactive).

On to `COc1cccc(C2CC(c3cccs3)=NN2C(=O)CSC2=NCCS2)c1OC` (stereo not given), for which the inhibition was -3.83% (inactive).

`CN(NS(=O)(=O)c1cccs1)c1ncc(C(F)(F)F)cc1Cl`: the inhibition is -3.41% (inactive).

With `COc1ccc(C2Nc3ccccc3C(=O)N2Cc2cccs2)cc1COc1c(C)cccc1C` (stereo not given), the inhibition was -298% (inactive).

As to `CC[C@@]12C(=O)N(c3ccccc3)C(=O)N1[C@H](c1ccc(Br)cc1)[C@@H]1C(=O)N(C(C)(C)C)C(=O)[C@@H]12`, the inhibition was 15.3% (inactive). For `COC(=O)[C@H](C(C)C)N(CCCc1cn(Cc2ccccc2)nn1)S(=O)(=O)c1ccc(F)cc1Br` the value was 2.42% (inactive). Regarding `Cc1cccc(CCNS(=O)(=O)c2ccc3c(c2)NC(=O)CO3)c1`, the inhibition was 0.59% (inactive). Turning to `COc1cccc(CC2(CO)CCCN(Cc3nc(-c4cccs4)oc3C)C2)c1` (stereo not given), the inhibition was 0.04% (inactive). For `CN(CCO)c1cccc2c1S(=O)(=O)N(Cc1cn(Cc3ccc(C(F)(F)F)cc3)nn1)Cc1ccccc1O2`, the inhibition is -6.76% (inactive). For `CCOC(=O)[C@]12CCCC3=C1N(CCC3)C(=O)[C@@H](CC(=O)N1CCSCC1)C2` the value was 4.75% (inactive); for `CC(C)N1CCCCC(NC(=O)C(C)(C)C)C1=O` (stereo not given), -0.89% (inactive); for `O=C(NC(Cc1c[nH]c2ccccc12)C(=O)N/N=C/c1ccc(Br)cc1)c1cccs1` (stereo not given), 28.1% (active).

With `COc1ccc(C2CC(c3ccccc3)=NN2C(=O)c2ccc(Cl)c([N+](=O)[O-])c2)cc1` (stereo not given), the inhibition is -1.55% (inactive).

In the case of `Cc1ccc(-n2c(SCC(=O)Nc3cccc4ccccc34)nnc2-c2ccco2)cc1`, the inhibition was 9.63% (inactive). Take `CC(=O)Nc1ccc(C(=O)Nc2cccc(S(=O)(=O)NC3=NCCC3)c2)cc1`: the inhibition was -1.25% (inactive).

For `C[C@H]1CCC/C=C/C(=O)c2c(O)cc(O)cc2CC(=O)O1`, the inhibition is -6.63% (inactive). As to `O=C1CCC(C(=O)OCC(=O)Nc2ccc(OC(F)F)cc2)=NN1`, the inhibition was 5.49% (inactive).

Consider `O=C(NCc1ccccc1)c1onc(CSc2ccncc2)c1C(=O)NCc1ccccc1`, for which the inhibition is 6.67% (inactive). With `Cc1csc(NC(=O)CSc2nnc(-c3cccnc3)o2)n1` the figure was -10.7% (inactive). For `O=C(NCCc1ccc(Cl)cc1Cl)c1cc([N+](=O)[O-])c[nH]c1=O`, the inhibition is 20.1% (active).

Consider `Cc1c(C=O)c2ccccc2n1CCOc1ccccc1`, for which the inhibition is 10.4% (inactive).

For `O=C(Oc1cccc(N2C(=O)C3C4c5ccccc5C(c5ccccc54)C3C2=O)c1)c1ccco1` (stereo not given), the inhibition was 20.3% (active). In the case of `O=C(NCc1ccccc1)c1onc(CSc2nc3ccccc3[nH]2)c1C(=O)NCc1ccccc1`, the inhibition was 23.5% (active). For the compound `O=C(OCC(O)C(O)COC(=O)c1ccccc1)c1ccccc1` (stereo not given), the inhibition is -1.65% (inactive). As to `CC(CCN1CCC(C(O)(c2ccccc2)c2ccccc2)CC1)Oc1ccc(Cl)cc1` (stereo not given), the inhibition is 6% (inactive). `COC(=O)N(NC(=O)C(O)(C(C)C)C(C)C)c1ccccc1`: the inhibition is -0.6% (inactive). Turning to `CCOC(=O)[C@]12CCCC3=C1N(CCC3)C(=O)[C@@H](CC(=O)NCC13CC4CC(CC(C4)C1)C3)C2`, the inhibition is 3.03% (inactive).

With `COc1ccccc1NS(=O)(=O)c1ccc(C)c(C(=O)NNC(=O)c2csc(N3CCOCC3)n2)c1`, the inhibition was 8.51% (inactive).

In the case of `O=C(NCCNc1ccc([N+](=O)[O-])cc1)c1cccc2c(Br)cccc12`, the inhibition was -54.2% (inactive). For `CNC(=S)N/N=C/c1ccc(OCc2ccccc2)c(Br)c1` the value was -17% (inactive). With `O=C(NCC1COc2ccccc2O1)c1ccc(NC(=O)c2cc(F)ccc2F)cc1` (stereo not given), the inhibition was -8.24% (inactive). Take `C=CCC[C@@H](Cc1ccc(F)cc1)C(=O)OC[C@@H](C)NC(=O)[C@H](CC=C)CC(=O)N(CCO)Cc1ccccc1`: the inhibition is 8.58% (inactive). Take `COc1cc(SC)ccc1C(=O)Nc1nc(C)cs1`: the inhibition is -7.24% (inactive). Take `CCCCC(=O)N[C@@H]1CC[C@@]23CCCN2C(=O)CCC[C@H]3[C@H]1C`: the inhibition is -8.02% (inactive). For `O=C(C(=O)N1CCC(CNS(=O)(=O)Cc2ccccc2)CC1)c1cc2ccccc2o1`, the inhibition was 0.44% (inactive). Turning to `O=C(C1CCCN1S(=O)(=O)c1ccccc1)N1CCc2ccccc2C1` (stereo not given), the inhibition was 5.1% (inactive). `N#Cc1nc(Cc2cccc3ccccc23)oc1NCc1ccc2c(c1)OCO2`: the inhibition is 22.7% (active). On to `C=CCN1C(=O)[C@@H](CC(=O)NCCCOCCCC)[C@]2(C(=O)OCC)CCCCC/C=C/12`, for which the inhibition is -1.99% (inactive). With `Cc1ccc(C)c(NC(=O)c2ccc(OC(=O)c3ccco3)cc2)c1` the figure was 0.79% (inactive); with `Cc1ccc(-n2c(SCC(=O)Nc3cccc4ccccc34)nnc2-c2ccccn2)cc1`, -6.55% (inactive); with `Cc1csc(NC(=S)Nc2cccc(Cl)c2)n1`, 23.1% (active).

Regarding `CCc1ccc2c(c1)NC(=O)C2(C)Cc1ccc(OC(F)(F)F)cc1` (stereo not given), the inhibition is 14.9% (inactive).

For `O=C1[C@H]2[C@@H](c3ccc(C(F)(F)F)cc3)N[C@]3(CCCN(Cc4ccc(Br)cc4)C3=O)[C@H]2C(=O)N1Cc1ccccc1`, the inhibition is 36.9% (active). For `CN1C[C@]2(C=C3CCCCC3n3c(=O)n(-c4ccccc4)c(=O)n32)N=C1NC(=O)c1ccccc1` (stereo not given in full), the inhibition was 5.49% (inactive). Consider `CC(=O)N1CCc2cc(S(=O)(=O)NCCC(=O)N3CCCC3)ccc21`, for which the inhibition is -14% (inactive). In the case of `O=C1CC[C@@H](COc2ccc3[nH]cc(-c4ccccc4)c3c2-c2ccccc2)N1`, the inhibition is -16.4% (inactive). Turning to `CC1(Cc2cccc(C#N)c2)C(=O)Nc2ccc(-c3cccc(C(F)(F)F)c3)cc21` (stereo not given), the inhibition was 33.6% (active). With `COC(=O)c1ccccc1-n1cc(COC(=O)NCCc2ccccc2)nn1`, the inhibition was -5.72% (inactive). With `CCC(=O)OCc1c(C(F)(F)F)nn(C)c1Oc1cccc(C(F)(F)F)c1` the figure was -6.05% (inactive).

Regarding `CCNC(=O)CN(c1ccc(C)cc1)S(=O)(=O)c1ccc(SC)cc1`, the inhibition was 2.9% (inactive). On to `C=CCC[C@H](Cc1ccc(F)cc1)C(=O)OC[C@H](C)NC(=O)[C@H](CC=C)CC(=O)N(CCO)Cc1ccccc1`, for which the inhibition is 7.82% (inactive).

For the compound `CCN(c1ccc(NC(=O)COC(=O)CCc2nc3ccccc3n2-c2ccccc2)cc1)C(C)C`, the inhibition is 15.2% (inactive).

`Cc1ccc(C2CCN(C(=S)Nc3cccc(Cl)c3)C2)cc1` (stereo not given): the inhibition was 8.61% (inactive).

Take `Cc1ccc(-c2nnc(SCC(=O)Nc3ccc(Oc4ccccc4)cc3)n2Cc2ccco2)cc1`: the inhibition is 17.8% (inactive). For the compound `COc1ccc(-n2c(SCC(=O)Nc3ccc(C)c(Cl)c3)nc3ccccc3c2=O)cc1`, the inhibition was -4.98% (inactive). Turning to `CCOc1cc(NC(=O)c2ccccc2C(=O)O)c(OCC)cc1NC(=O)c1ccccc1F`, the inhibition was 26.7% (active). With `COC(=O)C1CN(CCc2ccccc2)CCS(=O)(=O)N1Cc1cccc(Cl)c1` (stereo not given), the inhibition was 2.53% (inactive). `C=C(C)C#CC(Cc1ccccc1)N(CC1CC1)/C(N)=N/C(=O)OCc1ccccc1` (stereo not given): the inhibition is -71.4% (inactive). On to `COc1cccc(C2CC(c3ccccc3)=NN2S(=O)(=O)c2ccccc2)c1OC` (stereo not given), for which the inhibition is 29.9% (active).

As to `O=S(=O)(c1ccccc1)N(Cc1cccc(F)c1)c1ccccc1`, the inhibition was 22.7% (active).
